The source of these data is PubChem BioAssay AID1347165 (National Center for Advancing Translational Sciences (NCATS), 2019).

Out of some 220,000 compounds screened, about 5,700 (2.6%) were called active. Not shown: some 18% with an inconclusive outcome. Calls follow the shape of the dose curve; as a rule, active = well fitted inhibition curve with a large enough effect; inconclusive = small, poorly fitted or top-dose-only effect; inactive = no such curve, though single readings can be large or run the other way. The entries come from a sample that favours actives as a whole.
Potency is read from the fitted curve at half-maximal effect.

The target of this test is Lysine-specific demethylase 5B (Homo sapiens) (UniProt Q9UGL1). Put plainly: Primary screen for KDM5B Histone Demethylases FDH-coupled qHTS. Also: nearly all actives have a fitted effect of over 70% in size. As to activity change, negative = inhibition: 0% is about no effect. The following applies: FDH-coupled NADH fluorescence (FDH is formaldehyde dehydrogenase); series mostly up to 57.7 µM; activity change, negative = inhibition: at the top concentration. In outline: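 qHTS format, multiple compound concentrations. Buffer 50 mM HEPES pH 7.5/0.01% Tween-20; 200 nM KDM5BΔAP final; 10 min compound preincubation; substrate-mix levels 12.5 µM peptide, 25 µM α-KG, 0.25 mM NAD⁺; 30 min RT; ΔRFU.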
Chain of Lysine-specific demethylase 5B (Homo sapiens) (Q9UGL1 whole entry, looked up): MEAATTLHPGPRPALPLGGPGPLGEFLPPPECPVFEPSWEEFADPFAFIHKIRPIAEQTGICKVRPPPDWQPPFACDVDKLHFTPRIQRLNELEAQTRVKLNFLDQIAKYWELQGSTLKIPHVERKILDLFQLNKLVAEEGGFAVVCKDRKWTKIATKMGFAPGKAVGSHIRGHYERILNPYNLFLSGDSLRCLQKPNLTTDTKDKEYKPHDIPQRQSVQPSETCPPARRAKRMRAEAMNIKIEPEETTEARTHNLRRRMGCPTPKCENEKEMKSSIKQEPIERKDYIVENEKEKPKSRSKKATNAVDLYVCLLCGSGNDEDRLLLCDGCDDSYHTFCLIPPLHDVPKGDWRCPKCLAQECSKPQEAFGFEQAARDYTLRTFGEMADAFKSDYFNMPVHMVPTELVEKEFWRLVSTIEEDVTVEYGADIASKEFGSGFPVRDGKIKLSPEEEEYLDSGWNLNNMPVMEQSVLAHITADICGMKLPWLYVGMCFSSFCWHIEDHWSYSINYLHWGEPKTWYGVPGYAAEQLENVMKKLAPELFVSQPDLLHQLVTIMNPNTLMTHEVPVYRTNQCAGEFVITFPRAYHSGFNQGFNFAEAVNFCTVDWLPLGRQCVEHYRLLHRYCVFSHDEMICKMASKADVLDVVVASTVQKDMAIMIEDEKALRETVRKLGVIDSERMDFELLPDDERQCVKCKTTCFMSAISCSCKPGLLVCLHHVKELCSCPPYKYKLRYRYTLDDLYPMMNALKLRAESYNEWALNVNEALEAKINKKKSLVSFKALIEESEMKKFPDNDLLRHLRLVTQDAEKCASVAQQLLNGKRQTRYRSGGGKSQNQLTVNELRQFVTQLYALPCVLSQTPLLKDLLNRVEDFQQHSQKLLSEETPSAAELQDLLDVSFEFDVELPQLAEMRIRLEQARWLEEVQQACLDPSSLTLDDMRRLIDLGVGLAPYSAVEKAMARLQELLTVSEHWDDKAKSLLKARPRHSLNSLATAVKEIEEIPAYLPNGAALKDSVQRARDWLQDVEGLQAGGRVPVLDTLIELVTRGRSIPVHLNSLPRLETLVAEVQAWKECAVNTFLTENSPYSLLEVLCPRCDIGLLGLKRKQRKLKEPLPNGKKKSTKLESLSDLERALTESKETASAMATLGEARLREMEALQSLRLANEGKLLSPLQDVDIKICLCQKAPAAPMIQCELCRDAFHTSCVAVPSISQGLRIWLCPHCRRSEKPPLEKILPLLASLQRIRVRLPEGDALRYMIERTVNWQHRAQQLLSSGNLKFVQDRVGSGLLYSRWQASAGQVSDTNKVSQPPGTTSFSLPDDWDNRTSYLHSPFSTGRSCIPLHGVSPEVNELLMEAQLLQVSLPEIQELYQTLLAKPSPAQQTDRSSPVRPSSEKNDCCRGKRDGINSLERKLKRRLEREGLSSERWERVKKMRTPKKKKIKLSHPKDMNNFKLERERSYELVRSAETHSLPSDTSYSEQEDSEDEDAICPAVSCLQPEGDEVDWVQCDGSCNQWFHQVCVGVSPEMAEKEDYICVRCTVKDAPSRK
Background: qHTS replaces the single test concentration by a dilution series.
For the compound `O=C(CCNC(=O)c1cnccn1)Nc1ccccc1Cc1ccccc1`, the “activity change, negative = inhibition” value is 6.99% (inactive).

`Cc1cccc(NC(=O)Nc2ccc(OCc3ccccc3)cc2)n1`: the “activity change, negative = inhibition” value is 30.5% (inactive).

Consider `Cc1cc(C)c(CNC(=O)c2nc(-c3cccc(CO)c3)cc3c2ccn3C)c(=O)[nH]1`, for which the Potency was 35.5 µM (active).

Regarding `CC(C)NC(=S)N/N=C1\CCc2ccccc21`, the “activity change, negative = inhibition” value was -6.15% (inactive).

Consider `COCCNc1nc2c(c(=O)n(C)c(=O)n2C)n1CCc1ccccc1`, for which the “activity change, negative = inhibition” value is 2.93% (inactive).

As for `CCc1ccc2oc(C(=O)Nc3ccccc3Cl)cc(=O)c2c1`, the “activity change, negative = inhibition” value is -7.99% (inactive).

Take `CC(=O)NCC1Cn2cccc2CN1Cc1ccccc1` (stereo not given): the Potency is 28.2 µM (active).

`COc1nc2ccccc2nc1N1CCC(C(=O)NCc2ccccc2)CC1`: the “activity change, negative = inhibition” value was -1.01% (inactive).

As for `Cn1cc(-c2cnc3n[nH]c(-c4ccccc4)c3n2)cn1`, the Potency was 35.5 µM (active).

For `c1ccc(-c2nc(CN3CCCC3c3cccs3)co2)cc1` (stereo not given), the “activity change, negative = inhibition” value is -18.7% (inactive).

As for `CCc1ccc(N(CC)C(=O)C(=O)c2c[nH]c3ccccc23)cc1`, the “activity change, negative = inhibition” value is -2.57% (inactive).

Turning to `Clc1ccccc1C1(c2ccnc(NCCn3cccn3)n2)CCNCC1`, the Potency was 28.2 µM (active).

Take `COc1ccc(C(=O)N[C@H]2C[C@@H]3CC[C@H]2C3)cc1`: the “activity change, negative = inhibition” value is 3.38% (inactive).

Turning to `CC1(C)CC(=O)C/C(=N/NC(=O)c2ccccc2Br)C1`, the “activity change, negative = inhibition” value is 12.7% (inactive).

For the compound `O=C(O)Cn1ccc2cc(OCCc3cccc(-c4cccnc4)c3)cnc21`, the Potency was 35.5 µM (active).

Turning to `Cc1cnc(CC2CCN(C(=O)c3cccc4[nH]ccc34)CC2)n1CC1CC1`, the Potency was 22.4 µM (active).

As for `CC(C)OCCC(=O)N1CCCC(CN2CCN(c3ccccn3)CC2)C1` (stereo not given), the “activity change, negative = inhibition” value is 8.81% (inactive).

In the case of `CC(C)CNc1ccc2nnc(-c3ccccn3)n2n1`, the Potency was 31.6 µM (active).

For `Cc1noc(C)c1-c1nccc2c(=O)cc(N3CCOCC3)oc12`, the Potency was 39.8 µM (active).

For `CC(=O)c1ccccc1NC(=O)CCc1ncc(-c2c(F)cccc2F)o1`, the “activity change, negative = inhibition” value was -23.2% (inactive).

Turning to `NC(=O)c1ccc(OC2CCN(C(=O)CCc3ccccc3)C2)nc1` (stereo not given), the “activity change, negative = inhibition” value is 0.563% (inactive).

As for `CCN(CCCNC(=O)c1nn(-c2ccc(OC)cc2)c(=O)c2ccccc12)Cc1ccccc1`, the “activity change, negative = inhibition” value is -6.9% (inactive).

`COc1cc(/C=C(\C#N)C(=O)C(C)(C)C)ccc1OCc1c(Cl)cccc1Cl`: the “activity change, negative = inhibition” value is -26.9% (inactive).

For the compound `CN1CCN([C@H]2CCN(C(=O)Cc3cccc(O)c3)C[C@H]2CCCO)CC1`, the “activity change, negative = inhibition” value is -8.3% (inactive).

With `O=C(COc1ccccc1)Nc1ccc2c(=O)c3ccccc3oc2c1`, the “activity change, negative = inhibition” value was -14.5% (inactive).

For the compound `COc1ccc(-c2noc(-c3cccn3CC(=O)Nc3cc(Cl)ccc3OC)n2)cc1F`, the “activity change, negative = inhibition” value is 27.2% (inactive).

Turning to `Cc1cc(Cl)cc(SCC(=O)O)c1Cl`, the “activity change, negative = inhibition” value is 12% (inactive).

For `COCCOCC(=O)N1CCC2(CC1)c1[nH]c3ccc(OC)cc3c1CCN2C`, the Potency was 28.2 µM (active).

`O=C(CSc1ncnc2sc3c(c12)CCCC3)Nc1ccc(F)cc1`: the “activity change, negative = inhibition” value is 8.22% (inactive).

As to `COc1cccc(CNC(=O)N2CCN(Cc3ccc(Br)s3)CC2)c1`, the “activity change, negative = inhibition” value is 1.67% (inactive).

Turning to `CCNC(=O)c1noc(-c2ccc[nH]c2=O)n1`, the “activity change, negative = inhibition” value was -6640% (inactive).

Turning to `O=C1NC[C@@H](CCC(=O)N2CCN(c3ccccn3)CC2)N2C[C@@H](NCc3ccccc3)C[C@@H]12`, the Potency was 31.6 µM (active).

As to `COCC1CCN(C(=O)c2ccc3oc(Cc4ccccc4)nc3c2)C1` (stereo not given), the “activity change, negative = inhibition” value was 30.4% (inactive).

With `CCN1C(=O)C(=O)N(CC(=O)Nc2cc(C)ccc2C)C1=O`, the “activity change, negative = inhibition” value was 22.3% (inactive).

Consider `Cc1ccc(F)cc1S(=O)(=O)N1CCC(c2nc3ccccc3s2)CC1`, for which the “activity change, negative = inhibition” value was 2.62% (inactive).

For the compound `CCc1noc(-c2ccn3c(CNC(=O)c4ccco4)nnc3c2)n1`, the Potency is 28.2 µM (active).

For the compound `COc1ccc(CNC(=O)c2noc(-c3ccc(F)cc3)n2)cc1`, the “activity change, negative = inhibition” value was -17.9% (inactive).

In the case of `Cc1nn2c(c1-c1ccccc1C(C)C)N(C(=O)c1cnccn1)CCC2`, the “activity change, negative = inhibition” value was 4.8% [at 86.2 µM] (inactive).

Regarding `COc1ccc(N2CCN(c3nc(C(=O)NC4CCCCCC4)cs3)CC2)cc1`, the “activity change, negative = inhibition” value is -9.1% (inactive).

For the compound `Cc1ccc2c(COC(=O)COc3ccc(C)c(C)c3)cc(=O)oc2c1`, the “activity change, negative = inhibition” value is 9.56% (inactive).

In the case of `O=C(NCc1ccc(Cl)nc1)c1c[nH]c2cccnc12`, the “activity change, negative = inhibition” value was -18.6% [at 149 µM] (inactive).

Turning to `O=C(NC1CCCCC1)N1CCCCCC1c1nc(-c2cccnc2)no1` (stereo not given), the “activity change, negative = inhibition” value is -5.27% (inactive).

Turning to `Cc1ccc(Nc2nnc(-c3ccc(C)c(S(N)(=O)=O)c3)c3ccccc23)c(C)c1`, the “activity change, negative = inhibition” value was -1.74% (inactive).

On to `COC(=O)c1ccc(OCc2cccc(C#N)c2)c(OC)c1`, for which the “activity change, negative = inhibition” value is 15.1% (inactive).

Regarding `O=C(CCc1ccccc1)NCCn1cccc1-c1nc(-c2ccc3c(c2)OCO3)no1`, the Potency was 31.6 µM (active).

`Cc1occc1C(=O)NC1CCCN(Cc2ccc(CC(C)C)cc2)C1` (stereo not given): the “activity change, negative = inhibition” value was 21.5% (inactive).

`Cc1cc(C)cc(C(=O)NCCC(=O)N2CCCC2)c1`: the “activity change, negative = inhibition” value is -13.4% (inactive).

Take `Cn1c(=O)[nH]c(=O)c2c1ncn2CC(O)c1ccccc1` (stereo not given): the “activity change, negative = inhibition” value was 6.84% (inactive).

Regarding `Cc1ccc(CN2CCOc3cc([S+](=O)([O-])N(C)C)ccc3C2)c(F)c1`, the “activity change, negative = inhibition” value is -17.1% [at 86.2 µM] (inactive).

Consider `Cc1cccc(-c2cccc(NC(=O)C3CCCN(C(=O)CC(F)(F)F)C3)c2)c1` (stereo not given), for which the “activity change, negative = inhibition” value was -16.1% (inactive).

Consider `CCN(CC)C(=O)[C@@H](C)C1CC[C@@]2(C)Cc3sc(N)nc3[C@@H](C)[C@@H]2[C@H]1O` (stereo not given in full), for which the “activity change, negative = inhibition” value was -5.26% [at 86.2 µM] (inactive).

With `CC(C)Oc1ccc(/C(O)=C2\C(=O)C(=O)N(c3nccs3)C2c2cccc(Br)c2)cc1` (stereo not given), the “activity change, negative = inhibition” value is -24% (inactive).

For the compound `COc1ccc(NC(=O)CSc2nccn2-c2cccc(C(F)(F)F)c2)cc1`, the “activity change, negative = inhibition” value is 2.82% (inactive).

As to `C=CCNC(=O)C[C@@H]1CCN(C(=O)c2cccnc2)C[C@@H]1CC`, the “activity change, negative = inhibition” value was 26% [at 86.2 µM] (inactive).

With `Cc1noc(C)c1COc1ccc(C(=O)NCCOc2ccccc2)cc1`, the “activity change, negative = inhibition” value was 22.7% (inactive).

With `O=C1CO[C@H](c2ccc(NS(=O)(=O)c3cccc(F)c3)cc2)[C@@H](CO)N1Cc1ccncc1`, the “activity change, negative = inhibition” value was 15.3% (inactive).

Take `CCCS(=O)(=O)N1CCC(Cc2nc(-c3cccnc3)n[nH]2)C1` (stereo not given): the “activity change, negative = inhibition” value was -11.3% (inactive).

As to `COc1ccccc1CN1CCC(N2CCN(c3ccccc3OC)CC2)CC1`, the “activity change, negative = inhibition” value is -8.14% (inactive).

For the compound `COc1ccc(-c2onc(C)c2C(=O)NCc2ccc3c(c2)OCO3)cc1`, the “activity change, negative = inhibition” value was -8.26% (inactive).

`CN(C)C[C@@H]1CN(S(C)(=O)=O)C[C@H]1NC(=O)c1ccc2ncccc2c1`: the “activity change, negative = inhibition” value is -3.17% (inactive).

`Cn1nc(C(=O)Nc2nc(-c3cc(F)ccc3F)cs2)c2ccccc2c1=O`: the “activity change, negative = inhibition” value is 10.3% (inactive).

Regarding `O=C(CSc1nc2ccccc2s1)Nc1ccc2c(c1)CCC2`, the “activity change, negative = inhibition” value was 23.2% (inactive).

With `Cc1ccc(C(=O)NC2CCSC2=O)cc1C` (stereo not given), the “activity change, negative = inhibition” value is 11.2% (inactive).

With `Brc1ccc(/C=N/N=C/c2ccc(Br)s2)s1`, the “activity change, negative = inhibition” value was -4.1% (inactive).

On to `COc1ccc(CN(C)C(=O)c2nn(C)c(=O)c3ccccc23)cc1F`, for which the “activity change, negative = inhibition” value was -16.1% (inactive).
